Records with an inconclusive call do not appear. Calls of active or inactive are those of the source. Rule for the calls, unless noted: active = hit-call score of the fitted dose curve at least 0.9, where 1 is the maximum; inconclusive = response in the unintended direction; inactive = score below 0.9.
Assays:
[1] = ATG_M_19_TRANS: Attagene TRANS-FACTORIAL HepG2 Assay for M19 Transcription Factor (Internal Marker) (AID 2282974); conditions: HepG2 Attagene TRANS-FACTORIAL M19 internal marker reporter
Outline: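 Reporter mRNA induction was measured in transfected HepG2 cells 24 h after dosing. Endpoint fitted upward relative to DMSO and serves as a background control within the multiplexed TRANS panel.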

[2] = biological target: Bile acid receptor (Homo sapiens) (UniProt Q96RI1); assay: ATG_FXR_TRANS: Attagene TRANS-FACTORIAL HepG2 Assay for Farnesoid X Receptor (FXR) (AID 2282979); conditions: HepG2 Attagene TRANS FXR-GAL4 reporter transcription;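 note: hits raise reporter mRNA above DMSO so AC50 marks FXR activation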
Outline: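 HepG2 cells transiently transfected with reporter constructs in which a chimeric FXR-GAL4 protein drives a GAL4-UAS reporter; 24 h compound exposure. Reporter mRNA measured by RT-PCR, FAM labelling, HpaI digestion and capillary electrophoresis; gain-of-signal versus DMSO.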

[3] = biological target: Oxysterols receptor LXR-beta (Homo sapiens) (UniProt P55055); assay: ATG_LXRb_TRANS: Attagene TRANS-FACTORIAL HepG2 Assay for human Liver X Receptor beta (LXRb) (AID 2282981); conditions: HepG2 Attagene TRANS GAL4-LXRb reporter, mRNA
Outline: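 Gain-of-signal mRNA reporter endpoint, DMSO as negative control. Transiently transfected HepG2 cells carrying the NR-Gal4 chimera and GAL4-UAS reporter units were treated 24 h; transcripts quantified by RT-PCR and capillary electrophoresis fluorescence.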

[4] = biological target: Estrogen-related receptor gamma (Homo sapiens) (UniProt P62508); assay: ATG_ERRg_TRANS: Attagene TRANS-FACTORIAL HepG2 Assay for human Estrogen-Related Receptor gamma (ERRg) (AID 2282977); conditions: HepG2 Attagene TRANS reporter, ERRg transactivation;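 note: hits increase reporter signal over DMSO so potencies reflect activators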
Outline: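 HepG2 cells transiently transfected with multiplexed GAL4-UAS reporter units and chimeric NR-Gal4 constructs were exposed to test chemicals for 24 h. Reporter mRNA was measured by RT-PCR, 6-FAM primer extension, HpaI digestion and capillary electrophoresis; gain-of-signal versus DMSO.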

[5] = biological target: Glucocorticoid receptor (Homo sapiens) (UniProt P04150); assay: ATG_GR_TRANS: Attagene TRANS-FACTORIAL HepG2 Assay for human Glucocorticoid Receptor (GR) (AID 2282978); conditions: HepG2 Attagene TRANS GR reporter, mRNA transcription;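 note: activators score as hits since higher reporter transcript over DMSO is fitted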
Outline: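 Reporter transcript levels, detected by fluorescence after RT-PCR and capillary electrophoresis, served as the endpoint. HepG2 cells bearing transfected GAL4-UAS reporters responsive to NR-GAL4 chimeras were incubated with compound 24 h; DMSO defined baseline.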

[6] = biological target: X-box-binding protein 1 (Homo sapiens) (UniProt P17861); assay: ATG_Xbp1_CIS: Attagene CIS-FACTORIAL HepG2 Assay for human X-box Binding Protein 1 (XBP1) (AID 2282972; active = hit-call score of the fitted dose curve at least 0.9, where 1 is the maximum; inactive = score below 0.9); conditions: HepG2 XBP1 cis-element reporter, Attagene multiplex; actives raise or lower the signal
Outline: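 HepG2 cells transiently transfected with multiple cis-element reporter units report endogenous TF activity; 24 h exposure, then reporter mRNA measured by RT-PCR, 6-FAM labelling, HpaI digestion and capillary electrophoresis. Bidirectional fitting versus DMSO.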

[7] = biological target: Oxysterols receptor LXR-alpha (Homo sapiens) (UniProt Q13133); assay: ATG_LXRa_TRANS: Attagene TRANS-FACTORIAL HepG2 Assay for human Liver X Receptor alpha (LXRa) (AID 2282980); conditions: HepG2 Attagene TRANS reporter, LXRa transactivation
Outline: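 HepG2 cells were transiently transfected with multiplexed reporter units driven by chimeric LXRa–GAL4 fusion proteins, then dosed for 24 h. Reporter mRNA was quantified by RT-PCR, fluorescent labelling and capillary electrophoresis; gain of signal fitted against DMSO baseline.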

[8] = ATG_GAL4_TRANS: Attagene TRANS-FACTORIAL HepG2 Assay for GAL4 (Internal Marker) (AID 2282976); conditions: HepG2 Attagene TRANS GAL4 internal marker reporter
Outline: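 HepG2 cells transiently transfected with multiplexed GAL4-UAS reporter constructs were dosed for 24 h. Reporter mRNA was measured by RT-PCR, 6-FAM primer extension, HpaI digestion and capillary electrophoresis, and gain of signal was fitted relative to DMSO.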

[9] = biological target: Androgen receptor (Homo sapiens) (UniProt P10275); assay: ATG_AR_TRANS: Attagene TRANS-FACTORIAL HepG2 Assay for human Androgen Receptor (AR) (AID 2282973); conditions: HepG2 Attagene TRANS-FACTORIAL AR reporter transcription
Outline: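 HepG2 cells transiently transfected with multiplexed GAL4-UAS reporter units and chimeric NR-Gal4 fusion; 24 h compound exposure. Reporter mRNA measured by RT-PCR, 6-FAM labelling, HpaI digestion and capillary electrophoresis; gain-of-signal fitted relative to DMSO baseline.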

Chain of X-box-binding protein 1 (Homo sapiens) (P17861 whole entry, looked up): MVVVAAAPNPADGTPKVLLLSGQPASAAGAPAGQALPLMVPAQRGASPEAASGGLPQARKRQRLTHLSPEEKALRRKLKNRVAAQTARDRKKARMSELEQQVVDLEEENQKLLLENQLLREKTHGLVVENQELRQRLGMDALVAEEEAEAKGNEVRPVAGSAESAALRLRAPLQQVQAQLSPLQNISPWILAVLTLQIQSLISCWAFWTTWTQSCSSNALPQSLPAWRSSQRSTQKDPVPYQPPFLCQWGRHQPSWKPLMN
Chain of Oxysterols receptor LXR-alpha (Homo sapiens) (Q13133 whole entry, looked up, the tested form may be a part): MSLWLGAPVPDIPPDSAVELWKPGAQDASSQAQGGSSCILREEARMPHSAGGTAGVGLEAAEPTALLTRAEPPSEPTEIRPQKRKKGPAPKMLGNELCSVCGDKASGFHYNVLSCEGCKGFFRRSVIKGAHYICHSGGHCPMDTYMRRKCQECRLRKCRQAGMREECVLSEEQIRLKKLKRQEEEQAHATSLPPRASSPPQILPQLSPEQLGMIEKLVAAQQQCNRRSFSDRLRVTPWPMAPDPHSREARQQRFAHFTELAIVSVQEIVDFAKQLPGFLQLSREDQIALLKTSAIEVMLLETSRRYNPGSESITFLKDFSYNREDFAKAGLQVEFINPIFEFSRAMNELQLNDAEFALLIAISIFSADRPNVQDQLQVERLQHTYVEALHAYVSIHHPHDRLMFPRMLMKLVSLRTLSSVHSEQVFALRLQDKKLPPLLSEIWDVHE
Chain of Bile acid receptor (Homo sapiens) (Q96RI1 whole entry, looked up, the tested form may be a part): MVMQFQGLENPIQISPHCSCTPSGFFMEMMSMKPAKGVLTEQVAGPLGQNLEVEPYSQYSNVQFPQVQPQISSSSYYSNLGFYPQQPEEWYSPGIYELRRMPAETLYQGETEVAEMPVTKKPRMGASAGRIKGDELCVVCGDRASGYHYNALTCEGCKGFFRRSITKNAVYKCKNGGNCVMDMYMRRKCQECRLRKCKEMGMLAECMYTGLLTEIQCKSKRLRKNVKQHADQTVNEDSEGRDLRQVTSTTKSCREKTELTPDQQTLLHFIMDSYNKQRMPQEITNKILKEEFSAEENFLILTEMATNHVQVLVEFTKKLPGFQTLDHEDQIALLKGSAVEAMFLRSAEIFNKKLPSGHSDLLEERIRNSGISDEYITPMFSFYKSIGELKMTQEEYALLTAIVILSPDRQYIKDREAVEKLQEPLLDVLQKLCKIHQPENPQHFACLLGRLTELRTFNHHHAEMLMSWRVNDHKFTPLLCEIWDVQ
Chain of Oxysterols receptor LXR-beta (Homo sapiens) (P55055 whole entry, looked up, the tested form may be a part): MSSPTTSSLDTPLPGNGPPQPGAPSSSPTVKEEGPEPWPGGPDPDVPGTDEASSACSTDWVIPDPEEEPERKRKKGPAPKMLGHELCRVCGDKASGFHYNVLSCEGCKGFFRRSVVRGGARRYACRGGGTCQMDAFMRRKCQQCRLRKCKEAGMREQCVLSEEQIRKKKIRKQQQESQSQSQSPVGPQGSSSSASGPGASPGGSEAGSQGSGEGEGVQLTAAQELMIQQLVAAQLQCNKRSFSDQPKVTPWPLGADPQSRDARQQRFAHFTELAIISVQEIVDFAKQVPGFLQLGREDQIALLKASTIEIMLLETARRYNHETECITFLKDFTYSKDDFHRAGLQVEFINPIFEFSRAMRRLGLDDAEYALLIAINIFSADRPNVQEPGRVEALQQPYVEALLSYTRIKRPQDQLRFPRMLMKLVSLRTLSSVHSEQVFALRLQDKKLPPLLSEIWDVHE
Chain of Estrogen-related receptor gamma (Homo sapiens) (P62508 whole entry, looked up, the tested form may be a part): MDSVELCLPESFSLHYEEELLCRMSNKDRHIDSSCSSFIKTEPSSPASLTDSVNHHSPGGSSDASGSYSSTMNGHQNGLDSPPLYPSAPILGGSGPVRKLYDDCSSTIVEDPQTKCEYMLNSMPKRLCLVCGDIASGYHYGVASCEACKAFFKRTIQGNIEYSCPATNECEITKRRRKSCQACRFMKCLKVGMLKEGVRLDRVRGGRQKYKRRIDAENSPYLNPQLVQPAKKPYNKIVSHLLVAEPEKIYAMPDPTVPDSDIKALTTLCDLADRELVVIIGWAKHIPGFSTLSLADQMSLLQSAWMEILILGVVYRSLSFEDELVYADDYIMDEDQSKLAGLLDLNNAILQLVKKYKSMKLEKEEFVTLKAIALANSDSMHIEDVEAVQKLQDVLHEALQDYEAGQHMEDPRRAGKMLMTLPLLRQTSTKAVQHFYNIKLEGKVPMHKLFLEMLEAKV
Chain of Glucocorticoid receptor (Homo sapiens) (P04150 whole entry, looked up, the tested form may be a part): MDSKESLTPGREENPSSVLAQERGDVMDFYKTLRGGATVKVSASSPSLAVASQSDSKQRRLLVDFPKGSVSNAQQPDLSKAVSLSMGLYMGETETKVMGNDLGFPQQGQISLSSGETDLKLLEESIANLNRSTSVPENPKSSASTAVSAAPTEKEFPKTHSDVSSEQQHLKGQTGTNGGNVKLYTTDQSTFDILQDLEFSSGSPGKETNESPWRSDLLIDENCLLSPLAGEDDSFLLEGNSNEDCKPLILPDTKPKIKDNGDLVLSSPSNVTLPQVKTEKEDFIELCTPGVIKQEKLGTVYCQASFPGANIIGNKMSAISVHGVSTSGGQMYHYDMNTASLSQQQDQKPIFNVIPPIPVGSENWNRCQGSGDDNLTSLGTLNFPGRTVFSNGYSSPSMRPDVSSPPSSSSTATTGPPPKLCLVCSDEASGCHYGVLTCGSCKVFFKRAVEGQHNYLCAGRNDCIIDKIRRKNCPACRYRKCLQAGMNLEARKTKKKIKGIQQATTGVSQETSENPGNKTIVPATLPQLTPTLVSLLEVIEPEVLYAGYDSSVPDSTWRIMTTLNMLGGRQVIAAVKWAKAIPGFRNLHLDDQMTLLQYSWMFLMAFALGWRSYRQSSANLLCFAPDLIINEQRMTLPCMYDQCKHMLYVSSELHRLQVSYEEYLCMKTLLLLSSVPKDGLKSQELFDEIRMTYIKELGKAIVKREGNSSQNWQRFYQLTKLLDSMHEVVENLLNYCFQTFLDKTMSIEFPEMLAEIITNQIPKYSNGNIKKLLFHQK
Chain of Androgen receptor (Homo sapiens) (P10275 whole entry, looked up, the tested form may be a part): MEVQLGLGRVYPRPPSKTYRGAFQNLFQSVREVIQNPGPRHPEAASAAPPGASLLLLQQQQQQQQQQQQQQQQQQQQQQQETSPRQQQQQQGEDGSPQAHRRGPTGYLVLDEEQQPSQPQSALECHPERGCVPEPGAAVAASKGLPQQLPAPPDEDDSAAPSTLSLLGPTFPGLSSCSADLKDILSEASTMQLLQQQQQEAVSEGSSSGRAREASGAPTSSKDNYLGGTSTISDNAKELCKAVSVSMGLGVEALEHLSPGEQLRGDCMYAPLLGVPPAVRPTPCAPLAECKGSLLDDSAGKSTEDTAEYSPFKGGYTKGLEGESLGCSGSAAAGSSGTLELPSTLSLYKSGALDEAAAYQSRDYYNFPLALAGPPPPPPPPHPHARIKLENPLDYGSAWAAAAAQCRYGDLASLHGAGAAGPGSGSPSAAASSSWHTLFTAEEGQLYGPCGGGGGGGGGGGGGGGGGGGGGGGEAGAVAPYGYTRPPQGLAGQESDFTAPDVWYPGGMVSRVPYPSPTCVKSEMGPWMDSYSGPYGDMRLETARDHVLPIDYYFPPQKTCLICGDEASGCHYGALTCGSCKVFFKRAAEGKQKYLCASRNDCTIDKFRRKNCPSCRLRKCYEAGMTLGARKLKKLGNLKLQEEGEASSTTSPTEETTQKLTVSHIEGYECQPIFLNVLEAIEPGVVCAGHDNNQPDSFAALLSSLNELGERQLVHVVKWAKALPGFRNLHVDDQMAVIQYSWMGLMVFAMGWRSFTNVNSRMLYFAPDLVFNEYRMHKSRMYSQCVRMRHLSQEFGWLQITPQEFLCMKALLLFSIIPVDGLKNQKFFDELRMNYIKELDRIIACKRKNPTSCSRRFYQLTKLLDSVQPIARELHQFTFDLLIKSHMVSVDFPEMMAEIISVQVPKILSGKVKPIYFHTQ

Question: For CC(C)(C)c1ccc(CCOc2ncnc3ccccc23)cc1, which outcome [1] is on record?
Answer: Its outcome is “inactive”.

Question: What about the outcome [2] of the same molecule?
Answer: The outcome was “inactive”.

Question: And the outcome [3]?
Answer: The outcome was “inactive”.

Question: For O=C(CBr)c1ccc(O)cc1, which outcome [1] is on record?
Answer: The outcome was “inactive”.

Question: And the outcome [4]?
Answer: Its outcome is “inactive”.

Question: And the outcome [3]?
Answer: The outcome was “inactive”.

Question: For Cc1cc(SCc2sc(-c3ccc(C(F)(F)F)c(F)c3)nc2C)ccc1OCC(=O)O, which outcome [1] is on record?
Answer: The outcome was “inactive”.

Question: And the outcome [5]?
Answer: Its outcome is “inactive”.

Question: And the outcome [3]?
Answer: The outcome was “inactive”.

Question: Which results are given for CC(C)(COCC1CO1)COCC1CO1 (stereo not drawn)?
Answer: outcome [1]: inactive; outcome [2]: inactive

Question: Which outcome [6] does the source give for Oc1c(Cl)cc(Cl)cc1Cl here?
Answer: The outcome was “inactive”.

Question: And the outcome [3]?
Answer: The outcome was “inactive”.

Question: With CC(C)(C1CCC(O)CC1)C1CCC(O)CC1 (stereo not drawn) as the molecule, how does the outcome [6] read?
Answer: Its outcome is “inactive”.

Question: And the outcome [7]?
Answer: Its outcome is “inactive”.

Question: What about the outcome [3] of the same molecule?
Answer: The outcome was “inactive”.

Question: Which results are given for ClCc1ccccc1CCl?
Answer: AC50 [6]: 12.6 µM (active); outcome [7]: inactive; outcome [3]: inactive

Question: What does the source list for CC(C)(c1ccccc1)c1cc(-n2nc3ccccc3n2)c(O)c(C(C)(C)c2ccccc2)c1?
Answer: outcome [6]: inactive; outcome [7]: inactive; outcome [3]: inactive

Question: What does the source list for NNCCO?
Answer: outcome [1]: inactive; outcome [4]: inactive; outcome [2]: inactive; outcome [3]: inactive

Question: Which results are given for CCCCCCCCBr?
Answer: outcome [1]: inactive; outcome [8]: inactive; outcome [5]: inactive; outcome [2]: inactive; outcome [7]: inactive

Question: What does the source list for CCOP(=S)(OCC)OP(=S)(OCC)OCC?
Answer: outcome [9]: inactive; outcome [8]: inactive; outcome [5]: inactive; outcome [3]: inactive

Question: Which outcome [1] does the source give for CC(C)(C)c1ccccc1O here?
Answer: Its outcome is “inactive”.

Question: What about the outcome [5] of the same molecule?
Answer: Its outcome is “inactive”.

Question: What about the outcome [3] of the same molecule?
Answer: The outcome was “inactive”.

Question: Which results are given for CC(C)C(C)(N)C#N (stereo not drawn)?
Answer: outcome [5]: inactive; outcome [2]: inactive; outcome [3]: inactive

Question: Which results are given for Nc1nc(=S)[nH][nH]1?
Answer: outcome [8]: inactive; outcome [5]: inactive; outcome [7]: inactive; outcome [3]: inactive

Question: With COc1ccc(N)cc1 as the molecule, how does the outcome [1] read?
Answer: The outcome was “inactive”.

Question: What about the outcome [8] of the same molecule?
Answer: Its outcome is “inactive”.

Question: And the outcome [5]?
Answer: Its outcome is “inactive”.

Question: What about the outcome [7] of the same molecule?
Answer: The outcome was “inactive”.

Question: What about the outcome [3] of the same molecule?
Answer: The outcome was “inactive”.

Question: With CN(C)[C@@H]1C(=O)C(C(N)=O)=C(O)[C@@]2(O)C(=O)C3=C(O)c4c(O)ccc(Cl)c4[C@@](C)(O)[C@H]3C[C@@H]12 as the molecule, how does the outcome [6] read?
Answer: Its outcome is “inactive”.

Question: What about the outcome [3] of the same molecule?
Answer: The outcome was “inactive”.

Question: With C#CCOC(=O)/C=C(C)/C=C/CC(C)CCCC(C)C (stereo not drawn) as the molecule, how does the outcome [8] read?
Answer: The outcome was “inactive”.

Question: What about the outcome [5] of the same molecule?
Answer: Its outcome is “inactive”.

Question: And the outcome [2]?
Answer: The outcome was “inactive”.

Question: Which outcome [6] does the source give for C#C[C@]1(O)CC[C@H]2[C@@H]3CCC4=CC(=O)CC[C@]4(C)[C@H]3CC[C@@]21C here?
Answer: Its outcome is “inactive”.

Question: And the outcome [7]?
Answer: Its outcome is “inactive”.

Question: What about the outcome [3] of the same molecule?
Answer: The outcome was “inactive”.

Question: Which results are given for Nc1cccnc1?
Answer: outcome [6]: inactive; outcome [3]: inactive

Question: What does the source list for O=C(O)CC(O)(CC(=O)O)C(=O)O?
Answer: outcome [6]: inactive; outcome [7]: inactive; outcome [3]: inactive

Question: With CCOP(=S)(OCC)Oc1ccc(Cl)cc1Cl as the molecule, how does the outcome [1] read?
Answer: The outcome was “inactive”.

Question: And the outcome [7]?
Answer: Its outcome is “inactive”.

Question: For Nc1ccc(-c2ccccc2)cc1, which outcome [6] is on record?
Answer: Its outcome is “inactive”.

Question: What about the outcome [3] of the same molecule?
Answer: Its outcome is “inactive”.

Question: For CC(=Cc1ccccc1)[N+](=O)[O-], which outcome [4] is on record?
Answer: Its outcome is “inactive”.

Question: With CCOC(=O)CC(=O)CCl as the molecule, how does the outcome [7] read?
Answer: The outcome was “inactive”.

Question: Which outcome [8] does the source give for CC(C=O)Cc1ccc2c(c1)OCO2 (stereo not drawn) here?
Answer: The outcome was “inactive”.

Question: And the outcome [7]?
Answer: The outcome was “inactive”.

Question: What does the source list for OCC(c1ccc(Cl)cc1)c1ccc(Cl)cc1?
Answer: outcome [5]: inactive; outcome [2]: inactive

Reference: PubChem BioAssay (EPA / NIEHS)
